Hit rate of the full screen: of about 320,000 compounds, about 2,100 (0.66%) were called active. Roughly 53% stayed inconclusive and do not appear here. The call rests on the fitted dose curve; in most records, active means well fitted inhibition curve with a large enough effect in the signal ratio, with a control signal flat (not every such curve was filed as active); inconclusive means small, poorly fitted or top-dose-only effect, or effect the other way, or a change in a side signal; inactive means flat fitted curve, though single readings scatter; the % refers to the signal ratio. The full list was thinned out, with actives kept by preference.

The record followed here is PubChem BioAssay AID2685 (National Center for Advancing Translational Sciences (NCATS), 2010).
Potency means the concentration at half of the fitted maximal effect.

The assay can be described thus: qHTS Assay for Lipid Storage Modulators in Drosophila S3 Cells.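 On cell number change: cells counted by Cell Tracker Red CMTPX staining in the red channel.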 On lipid storage change, negative = inhibition: on the % scale 0 is the no-effect control and ±100 the full control effect. As to conditions: BODIPY lipid droplet fluorescence, 18-24 h, cells fed with added oleic acid; cell number change: measured here: cell count max response; series mostly up to 46.1 µM; lipid storage change, negative = inhibition: at the top concentration. The procedure, abridged:
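Drosophila S3 cells got compounds at several concentrations plus oleic acid (400 uM solution). Laser-scanning cytometry with 488 nm excitation read lipid droplets at 500-530 nm and cells at 575-640 nm. Percent activity was relative to 20 uM Triacsin C.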
For orientation: In qHTS, concentration-response curves come from the screen itself.
`CN(CC(=O)OCC(N)=O)S(=O)(=O)c1ccc(Cl)cc1`: the “lipid storage change, negative = inhibition” value was 11.6% (inactive) and the cell number change turned out to be -16.4%. Consider `COc1ccccc1CN1CCN(Cc2nc(Cc3ccccc3)no2)CC1`, for which the “lipid storage change, negative = inhibition” value is 6.75% (inactive) and the cell number change was -11.2%. For `COc1cc(OC)cc(C(=O)N(Cc2nc(-c3cccc(C)c3)no2)C(C)C)c1`, the result was inactive.

For `COc1ccc2c(c1)sc1nc(=O)ccn12`, the “lipid storage change, negative = inhibition” value is -19.5% (inactive) and the cell number change is 21.5%. As for `CCOc1ccc(Cn2nnc(C(=O)NCCc3ccc(Cl)cc3)c2N)cc1`, the Potency is 18.4 µM (active) and the cell number change was 1.29%. Consider `CCc1ccc(-c2ccc(SCc3ccccn3)nn2)cc1`, for which the “lipid storage change, negative = inhibition” value is 1.79% (inactive) and the cell number change amounted to -1.78%. The like results for `COc1ccc(CNC(=O)C2=CC(c3ccc(OC)c(OC)c3)=NS(=O)(=O)N2C)cc1` were, in that order, -14.8% (inactive) and -8.36%. `O=C(c1ccc(Cl)cc1)c1ccc(CN2C(=O)c3ccccc3C2=O)o1`: the “lipid storage change, negative = inhibition” value was 2.8% (inactive) and the cell number change is 8.92%.

Take `O=C(COc1ccc(Br)cc1)N1CCNC1=O`: the outcome was inactive and the cell number change is -1.77%. `COc1ccc(/C=C/c2cc(C(F)(F)F)[nH]c(=O)n2)cc1OC`: the “lipid storage change, negative = inhibition” value was -12.5% (inactive) and the cell number change is 7.45%. For the compound `O=C(Nc1ccc(F)cc1)c1cccc(C(=O)Nc2ccc(F)cc2)c1`, the Potency is 0.231 µM (active) and the cell number change was 22.5%. With `Cc1nnc(SCC(=O)N(C)c2c(N)n(Cc3ccccc3)c(=O)[nH]c2=O)n1Cc1ccccc1`, the “lipid storage change, negative = inhibition” value was -5.33% (inactive) and the cell number change is 4.04%. Taken in the same sequence, the figures for `COc1ccc(CNC(=O)Cc2cccs2)cc1OC` were 5.76% (inactive) and 15.3%. Regarding `O=C(c1ccc([N+](=O)[O-])o1)N1CCN(Cc2ccccc2)CC1`, the Potency was 25.9 µM (active) and the cell number change was -14.3%. For the compound `Cc1ccc2[nH]c(O)c(N=NC(N)=S)c2c1`, the “lipid storage change, negative = inhibition” value is -0.73% (inactive) and the cell number change was 9.04%. On to `O=S(=O)(NC1CCN(Cc2ccccc2)CC1)c1ccc(Cl)cc1`, for which the “lipid storage change, negative = inhibition” value is 0.306% (inactive) and the cell number change is -5.28%.

Consider `O=C(Nc1ncc(Cc2cccc(Cl)c2)s1)C1CCCO1` (stereo not drawn), for which the “lipid storage change, negative = inhibition” value is 0.772% (inactive) and the cell number change is -0.923%. Taken in the same sequence, the figures for `CCN(C(=O)COC(=O)c1ccc(Cl)c(N)c1)C1CCS(=O)(=O)C1` (stereo not drawn) were 0.308% (inactive) and 6.77%. In the case of `CCN(CC)c1ccc(/C=C2/C(=O)ON=C2C)cc1`, the Potency was 9.2 µM (active) and the cell number change was -20.6%. In the case of `COC(=O)c1c(N)sc(C(=O)N2CCOCC2)c1C`, the outcome was inactive and the cell number change was 8.28%. With `COc1ccc(CC(=O)Nc2nc(-c3ccc(F)c(F)c3)cs2)cc1`, the compound was classed as inactive and the cell number change worked out at 17.2%. Turning to `COc1cccc(C2=NOC(C(=O)N3CCN(Cc4ccccc4)CC3)C2)c1OC` (stereo not drawn), the “lipid storage change, negative = inhibition” value is 10% (inactive) and the cell number change was -0.697%.

With `C=CCN1C(=O)/C(=C\c2ccc(Cl)cc2)N=C1SCC(=O)NC1CCCCC1`, the compound was classed as inactive and the cell number change is 1.87%.

For the compound `COC(=O)c1ccc(COC(=O)Cc2n[nH]c(=O)c3ccccc23)cc1`, the “lipid storage change, negative = inhibition” value is 16% (inactive). Consider `Cc1cc(=O)n2nc(N3CCC(C(=O)N4CCN(C)CC4)CC3)sc2n1`, for which the Potency is 6.51 µM (active) and the cell number change is 5.43%.

Regarding `COc1cc(NC(=O)CCc2nnc3ccc(N4CCN(C)CC4)nn23)cc(OC)c1`, the result was inactive and the cell number change worked out at -14.7%.

With `O=C(O)CCc1ccc(-c2cccs2)n1NC(=O)c1ccc(O)cc1`, the “lipid storage change, negative = inhibition” value is 10.7% (inactive) and the cell number change amounted to 6.61%. With `CC(=O)OCCn1c(C)[n+](CCOC(C)=O)c2cc(Cl)c(Cl)cc21`, the “lipid storage change, negative = inhibition” value was 3.84% (inactive) and the cell number change worked out at 13.2%. On to `COc1ccc(S(=O)(=O)NCC2CCCO2)cc1C(=O)O` (stereo not drawn), for which the result was inactive and the cell number change is 10.7%. The like results for `COc1ccc(CCNC(=O)CC2Nc3cc(C)c(C)cc3NC2=O)cc1OC` (stereo not drawn) were, in that order, “inactive” and 21.5%. Turning to `O=C(COC(=O)c1ccc([N+](=O)[O-])o1)Nc1nc2ccccc2s1`, the “lipid storage change, negative = inhibition” value is -1.77% (inactive) and the cell number change is -3.3%. As for `CSCC(=O)N1CCCC(N2CCN(c3cccc(C(F)(F)F)c3)CC2)C1` (stereo not drawn), the Potency was 13 µM (active) and the cell number change was 7.35%. Consider `Cc1ccnc(Sc2ncccc2[N+](=O)[O-])n1`, for which the Potency is 29.1 µM (active) and the cell number change was -11.7%.

On to `O=C(Nc1cccc(C(F)(F)F)c1)c1cccnc1N1CCCC1`, for which the outcome was inactive. For `Cc1ccc(NC(=O)c2sc3nc(N4CCOCC4)c4c(c3c2N)CC(C)(C)OC4)cc1`, the outcome was inactive. Consider `CCN(CC(=O)Nc1c(F)cccc1F)C(=O)c1ccc(S(=O)(=O)N2CCCC2)cc1`, for which the “lipid storage change, negative = inhibition” value is 24.8% (inactive) and the cell number change came to 23.3%. As to `CCCOc1ccc(N2C(=O)C3ON(c4ccccc4)C(CCC)C3C2=O)cc1` (stereo not drawn), the Potency is 18.4 µM (active) and the cell number change is 10.7%. `O=C(Oc1ccc(Cl)c2cccnc12)N1CCCCCC1`: the “lipid storage change, negative = inhibition” value is 2.39% (inactive) and the cell number change worked out at 0.575%. As to `CCN1C(=O)[C@@H]2[C@@H](c3ccc(-c4ccc(OC)cc4)c(OC)c3)N3CCCC[C@@]3(C(=O)OC)[C@@H]2C1=O`, the Potency was 9.2 µM (active) and the cell number change is 24.8%. On to `Cc1ccc(OCCCCNC2CCCCC2)c(C)c1`, for which the compound was called inactive. Take `CC[n+]1c(C)sc2cc(C)ccc21`: the “lipid storage change, negative = inhibition” value is -0.992% (inactive) and the cell number change was -15.5%. The like results for `CC(C)CCNC(=O)c1cc([N+](=O)[O-])ccc1N1CCOCC1` were, in that order, -1.77% (inactive) and -14%. For the compound `COc1ccc(CC(=O)Nc2ccc(-c3noc(-c4ccc(Cl)cc4)n3)cc2)cc1`, the “lipid storage change, negative = inhibition” value is -5.45% (inactive) and the cell number change was -6.7%. Taken in the same sequence, the figures for `O=C(Cc1ccccc1)NC1CCN(C(=O)NCc2ccccc2)CC1` were -20.6% (inactive) and -0.661%. For the compound `c1ccc(-n2nnnc2Oc2cccc3cccnc23)cc1`, the outcome was inactive. Take `Cn1c(=O)c2c(nc(SCC(=O)N3CCCCCC3)n2C)n(C)c1=O`: the outcome was inactive and the cell number change is 8.11%. Turning to `CCOc1ccccc1N1C(=O)c2ccc(C(=O)O)cc2C1=O`, the Potency was 4.61 µM (active) and the cell number change is -1.3%.
